Experimental data taken from PubChem BioAssay (Tox21).
Results filed as inconclusive are left out. A number with no mark means an inactive call. The source made the active and inactive calls. The call rests on the fitted dose curve; in most records, active means well fitted cell-killing curve with a large enough effect in the repeat runs; inconclusive means weak or mixed curves, or effect the other way; inactive means no such curve, though single readings can be large or run the other way.

experiment: qHTS assay to identify small molecule antagonists of the retinoid-related orphan receptor gamma (ROR-gamma) signaling pathway - cell viability counter screen (AID 1159520); details: Tet-on RORgamma CHO cells viability, ATP luminescence, 16 h; series mostly up to 92.4 µM; activity, negative = cytotoxicity: at the top concentration; further: nearly all actives have a fitted effect of over 50% in size
Source text: U.S. Tox21 Program National Center for Advancing Translational Sciences [NCATS] NIH Chemical Genomics Center [NCGC] U.S. Environmental Protection Agency [EPA] National Institutes of Environmental Health Sciences [NIEHS] National Toxicology Program [NTP] U.S. Food and Drug Administration [FDA] Tox21 Assay Overview: Nuclear steroid hormone receptors are involved in many biological processes including inflammatory responses, cell proliferation, and apoptosis. Environmental factors or compounds disrupting these nuclear receptor pathways and gene expression may promote susceptibility to immunotoxicants and autoimmune diseases. One important group of these expression factors are the retinoid-related orphan receptors. To assess compounds that may interfere with the retinoid-related orphan receptor gamma (ROR-gamma) transcription factor, a cell-based luciferase assay was used. The CHO cell-based assay utilizes a TET-inducible ROR expression factor and ROR response element-LUC reporter gene. Reporter gene activity was induced using Doxycycline Hyclate and measured after 16 hr incubation. Tet-on ROR gamma CHO cells were used to screen against the Tox21 10K compound library for cytotoxicity by measuring the viability of the cells based on the quantitation of the ATP.
Tox21 Assay Protocol Summary: Tet-on ROR gamma CHO cells were dispensed at 1,000 cells in 4 uL of culture medium per well into white wall/solid bottom 1536-well plates using a Multidrop Combi (Thermo Scientific, Waltham, MA) dispenser. Following incubation at 37 C and 5% CO2 for 4 hr, 23 nL of compounds dissolved in DMSO, positive controls or DMSO only were transferred by a Pintool station (Kalypsys, San Diego, CA) and after 2 hr incubation at 37 C, one ul of 1 uM (final concentration) of Doxycycline Hyclate was added to all the wells by using a Flying Reagent Dispenser (FRD) (Aurora Discovery, San Diego, CA). After 16 hr incubation at 37 C and 5% CO2, 5 uL of CellTiter-Glo reagent (Promega Corporation, Madison, WI) was added to each assay plate using FRD. After 30 min incubation at room temperature, luminescence was quantified on a ViewLux plate reader (Perkin Elmer, Waltham, MA).
On the % scale 0 is the no-effect control and ±100 the full control effect; potency means the concentration at half of the fitted maximal effect.

| SMILES | activity, negative = cytotoxicity | Potency |
| --- | --- | --- |
| C[N+]1(C)[C@@H]2CC[C@H]1CC(OC(=O)C(CO)c1ccccc1)C2 (stereo not given in full) | -1.71% [at 42.5 µM] |  |
| ClCBr | 3.94% |  |
| c1ccc(N=NNc2ccccc2)cc1 | -13.4% |  |
| CCOP(=O)(Sc1ccccc1)Sc1ccccc1 | -13.6% |  |
| Brc1ccc(Oc2ccc(Br)cc2Br)c(Br)c1 | -26.3% |  |
| CNC(=O)CSP(=O)(OC)OC | 4.79% |  |
| CN(C)CCc1c[nH]c2ccccc12 | -0.921% |  |
| CC(C)C(Nc1ccc(C(F)(F)F)cc1Cl)C(=O)OC(C#N)c1cccc(Oc2ccccc2)c1 (stereo not given) | -5.86% |  |
| O=C(Cl)c1ccccc1F | -2.34% |  |
| CC(C)c1c(CN(C)C(C)Cc2ccccc2)n(C)n(-c2ccccc2)c1=O (stereo not given) | -12.1% [at 42.5 µM] |  |
| c1ccc2c(c1)cc1ccc3cccc4ccc2c1c34 | -12.7% |  |
| ClSC(Cl)(Cl)Cl | 0.924% |  |
| COP(=S)(NC(C)C)Oc1ccc(C)cc1[N+](=O)[O-] (stereo not given) | -2.56% |  |
| Cc1ccc2cc3c(ccc4ccccc43)c3c2c1CC3 | -13.6% [at 42.5 µM] |  |
| O=C1C[C@@H]2OCC=C3CN4CC[C@]56c7ccccc7N1[C@H]5[C@H]2[C@H]3C[C@H]46 | -4.28% [at 42.5 µM] |  |
| C=CCBr | 1.17% |  |
| CCNc1nc(NC(C)C(C)C)nc(SC)n1 (stereo not given) | 7.1% |  |
| CCC(C)Br (stereo not given) | -2.61% |  |
| CC(Cc1ccc(O)cc1)NCC(O)c1cc(O)cc(O)c1 (stereo not given) | 2.15% [at 42.5 µM] |  |
| CCC(C)Nc1c([N+](=O)[O-])cc(C(C)(C)C)cc1[N+](=O)[O-] (stereo not given) | -15.7% |  |

| SMILES | activity, negative = cytotoxicity | Potency |
| --- | --- | --- |
| C=CCOC(=O)c1ccccc1N | 0.069% |  |
| COc1ccc2c3c1O[C@H]1[C@H](O)CC[C@H]4[C@@H](C2)N(C)CC[C@@]341 | 8.77% |  |
| CCC[CH2][Sn]([CH2]CCC)([O]C(C)=O)[O]C(C)=O |  | 97.8 nM (active) |
| CCC1COC(Cn2cncn2)(c2ccc(Cl)cc2Cl)O1 (stereo not given) | -5.61% |  |
| COC(=O)c1ccccc1S(=O)(=O)NC(=O)Nc1nc(C)nc(OC)n1 | 0.486% |  |
| N#CSCc1ccccc1 | -12.1% |  |
| O=C(O)CCCCCCNC1c2ccccc2CCc2ccccc21 | 1.43% [at 42.5 µM] |  |
| OCC(Br)CBr (stereo not given) | -12.2% |  |
| Cc1cnc2c(C(=O)O)c(Cl)ccc2c1 | -2.01% |  |
| CC(C)=CCN1CC[C@@]2(C)c3cc(O)ccc3C[C@@H]1[C@@H]2C | -4.13% |  |
| C=Cc1cccc(CCl)c1 | -10.1% [at 240 µM] |  |
| O=[N+]([O-])c1ccc(Cl)c(Cl)c1Cl | -14.1% |  |
| CC#C[C@]1(O)CC[C@H]2[C@@H]3C[C@H](C)C4=CC(=O)CC[C@]4(C)[C@H]3CC[C@@]21C | 1.23% [at 42.5 µM] |  |
| CCN(CC)CCc1c[nH]c2ccccc12 | -0.126% |  |
| CC(=O)[O-].CC(=O)[O-].CC(=O)[O-].[Cr+3] | 0.422% |  |
| N#Cc1c2ccccc2cc2ccccc12 | -14.1% |  |
| O=S(=O)(NS(=O)(=O)C(F)(F)F)C(F)(F)F | -12.1% |  |
| O=C(CCCCl)c1ccc(F)cc1 | -0.629% [at 42.5 µM] |  |
| O=[N+]([O-])[O-].[Tl+] | 6.33% |  |
| CN=C=O | 3.28% |  |
